Laboratory results: PubChem BioAssay (NCATS)
Results filed as inconclusive are left out. Unmarked numbers belong to inactive results. Active and inactive are the calls of the source. The call rests on the fitted dose curve; in most records, active means well fitted inhibition curve with a large enough effect; inconclusive means small, poorly fitted or top-dose-only effect; inactive means flat fitted curve, though single readings scatter.

What follows are compounds tested on CRL-7250 (assay: Cytotoxic Profiling of Annotated Libraries Using Quantitative High-Throughput Screening (AID 1296008; further: nearly all actives have a fitted effect of over 60% in size)). Settings: Five cell lines viability, CellTiter-Glo ATP luminescence, 48-72 h; max response: hits give low values.
Procedure, shortened: (§1)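 Cells exposed to compounds for 48 or 72 hr at 37 degrees Celsius. Viability read as ATP-coupled luminescence with CellTiter-Glo after 10 min at room temperature.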
On the % scale 0 is the no-effect control and ±100 the full control effect; potency means the concentration at half of the fitted maximal effect.

| SMILES | max response [%] | outcome |
| --- | --- | --- |
| COc1cc(NC(C)CCCN)c2ncccc2c1 (stereo not given) | 4.62 | – |
| COc1ccc(-c2cc(=S)ss2)cc1 | -2.86 | – |
| Cc1cc(O)c2ccccc2c1O | -18 | – |
| CC(N)C(=O)OC(C)(C)Cc1ccc(Cl)cc1 (stereo not given) | 4.4 | – |
| Fc1ccc2[nH]c(CN3CCN(c4ccccn4)CC3)cc2c1 | -22.3 | – |
| Clc1ccccc1-c1nc(-c2ccncc2)no1 | -4.27 | – |
| CCCC(=O)OC[C@@H](OC(=O)CCC)[C@@H](OC(=O)CCC)[C@H](Cn1c2nc(=O)[nH]c(=O)c-2nc2cc(C)c(C)cc21)OC(=O)CCC | – | inactive |
| CCCCN(CC)c1nc(C)nc2c1c(C)cn2-c1c(C)cc(C)cc1C | -5.83 | – |

These compounds were tested on HEK293 in the same assay as above. Settings: Five cell lines viability, CellTiter-Glo ATP luminescence, 48-72 h; max response: hits give low values.
Procedure, shortened: as §1

| SMILES | Potency | max response [%] | outcome |
| --- | --- | --- | --- |
| O=Cc1ccc(O)c(O)c1O | 26.6 µM (active) | – | – |
| O=C(OCc1ccccc1)c1ccccc1 | – | -2.07 | – |
| CS(=O)(=O)c1ccc(-n2nc(C(F)(F)F)cc2-c2ccc(F)cc2)cc1 | – | 1.42 | – |
| CCCCCCCCCCCCCCCCCC(=O)O | – | – | inactive |
| CCCCC1C(=O)N(c2ccccc2)N(c2ccc(O)cc2)C1=O (stereo not given) | 4.73 µM (active) | – | – |
| c1ccc(CCNc2nc(-c3ccccc3)cs2)cc1 | 11.9 µM (active) | – | – |
| Cc1c(C(=O)O)c(O)cc2c1C(=O)c1c(O)c([C@@H]3O[C@H](CO)[C@@H](O)[C@H](O)[C@H]3O)c(O)c(O)c1C2=O | – | -35.5 | – |
| O=C(O)Cc1cccc(-c2cc(CCCCCCc3ccc(O[C@H]4O[C@H](CO)[C@@H](O)[C@H](O)[C@@H]4O)c(-c4cccc(CC(=O)O)c4)c3)ccc2O[C@H]2O[C@H](CO)[C@@H](O)[C@H](O)[C@@H]2O)c1 | – | 1.99 | – |
| COC(=O)C1=C(C)NC(C)=C(C(=O)OCC(C)=O)C1c1ccccc1[N+](=O)[O-] (stereo not given) | – | – | inactive |

These compounds were tested on HaCat in the same assay as above. Settings: Five cell lines viability, CellTiter-Glo ATP luminescence, 48-72 h; max response: hits give low values.
Procedure, shortened: as §1

| SMILES | outcome | max response [%] | Potency |
| --- | --- | --- | --- |
| O=Cc1ccc(O)c(O)c1O | inactive | – | – |
| O=C(OCc1ccccc1)c1ccccc1 | – | 4.92 | – |
| CS(=O)(=O)c1ccc(-n2nc(C(F)(F)F)cc2-c2ccc(F)cc2)cc1 | inactive | – | – |
| CN(C)c1ccc(N=NS(=O)(=O)O)cc1 | – | -1.75 | – |
| C#C[C@]1(O)CC[C@H]2[C@@H]3CCc4cc(O)ccc4[C@H]3CC[C@@]21C | – | – | 4.73 µM (active) |
| NS(=O)(=O)c1ccc(-n2nc(C(F)(F)F)cc2-c2ccc(Cl)cc2)cc1 | inactive | – | – |
| COc1cc(NC(C)CCCN)c2ncccc2c1 (stereo not given) | inactive | – | – |
| CCCCCCCCCCCCCCCCCC(=O)O | inactive | – | – |
| COC(=O)C1=C(C)NC(C)=C(C(=O)OCC(C)C)C1c1ccccc1[N+](=O)[O-] (stereo not given) | – | 0.281 | – |
| CCN(CC)CCCCNc1ncc2cc(-c3c(Cl)cccc3Cl)c(NC(=O)NC(C)(C)C)nc2n1 | – | – | 20.6 µM (active) |
| COc1ccc(-c2cc(=S)ss2)cc1 | inactive | – | – |
| CN(C)[C@@H]1C(=O)C(C(=O)NCN2CCCC2)=C(O)[C@@]2(O)C(=O)C3=C(O)c4c(O)cccc4[C@@](C)(O)C3C[C@@H]12 (stereo not given in full) | – | -12.7 | – |
| c1ccc(CCNc2nc(-c3ccccc3)cs2)cc1 | inactive | – | – |
| Cc1cc(O)c2ccccc2c1O | inactive | – | – |
| CC(N)C(=O)OC(C)(C)Cc1ccc(Cl)cc1 (stereo not given) | inactive | – | – |
| CCCCCCOc1ccccc1C(N)=O | – | -20.5 | – |
| Clc1ccccc1-c1nc(-c2ccncc2)no1 | inactive | – | – |
| Nc1nc2ccc([N+](=O)[O-])cc2s1 | – | – | 27.3 µM (active) |
| CCCC(=O)OC[C@@H](OC(=O)CCC)[C@@H](OC(=O)CCC)[C@H](Cn1c2nc(=O)[nH]c(=O)c-2nc2cc(C)c(C)cc21)OC(=O)CCC | – | 4.67 | – |
| O=c1cc(-c2ccccc2)oc2ccccc12 | – | – | 34 µM (active) |
| CCCCN(CC)c1nc(C)nc2c1c(C)cn2-c1c(C)cc(C)cc1C | – | 4.42 | – |
| O=C(O)Cc1cccc(-c2cc(CCCCCCc3ccc(O[C@H]4O[C@H](CO)[C@@H](O)[C@H](O)[C@@H]4O)c(-c4cccc(CC(=O)O)c4)c3)ccc2O[C@H]2O[C@H](CO)[C@@H](O)[C@H](O)[C@@H]2O)c1 | – | -11.5 | – |
| COC(=O)C1=C(C)NC(C)=C(C(=O)OCC(C)=O)C1c1ccccc1[N+](=O)[O-] (stereo not given) | inactive | – | – |
